Structures are written as SMILES. The panel holds about 83,000 compounds, 20% with a hit somewhere; the sample as a whole holds those more often.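 Step 1: grow cells in 96-well plates. Step 2: add test compound at a single concentration. Step 3: incubate 48 h. Step 4: record percent growth.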 Active and inactive are the calls of the source. The calls were made as follows: active = growth percent below 10; inactive = the rest.

This is an account of results in PubChem BioAssay (NCI).

The assay deals with SN12C renal. Put plainly: NCI-60 one-dose screen, 48 h (100 = growth as untreated, 0 = no growth, -100 = all killed). To be noted: 10 µM unless noted.
With `COC(=O)[C@@H](C)C[C@H](Cc1ccccc1)NC(=O)c1nc([C@@H](C[C@H](C(C)C)N(C)C(=O)[C@@H](NC(=O)[C@H]2CCCN2C)C(C)C)OC(C)=O)sc1C`, the growth was 31% (inactive).

Consider `CCCCCSC1C2C(=O)C(Br)=CC13CCNc1c(O)c4c5c(c13)=[N+]2CCC=5C=N4` (configuration not stated), for which the growth is -61.9% (active).

Take `CC1=C(CCCOC(=O)CN)C2=C(C)C3(CC3)[C@@](C)(O)C(=O)C2=C1`: the growth was 81.3% (inactive).

In the case of `COC(=O)CC[C@H](Cc1ccccc1)NC(=O)c1csc([C@@H](C[C@H](C(C)C)N(C)C(=O)[C@@H](NC(=O)[C@H]2CCCCN2C)C(C)C)OC(C)=O)n1`, the growth was 43.8% (inactive).

On to `COC(=O)CC12CC(NC(=O)c3csc([C@@H](C[C@H](C(C)C)N(C)C(=O)[C@@H](NC(=O)[C@H]4CCCCN4C)C(C)C)OC(C)=O)n3)(C1)C2`, for which the growth was 25.4% (inactive).

In the case of `O=C1CNC(c2ccccc2)c2cc(Cl)ccc2N1` (configuration not stated), the growth is 97.6% (inactive).

As for `CC1(C)N=C(N)N=C(N)N1c1cccc(CCCCc2ccc(Cl)c(S(=O)(=O)F)c2)c1`, the growth is 30.5% (inactive).

In the case of `CC(=O)O[C@H](C[C@H](C(C)C)N(C)C(=O)[C@@H](NC(=O)[C@H]1CCCCN1C)C(C)C)c1nc(C(=O)N[C@@H](Cc2ccccc2)C[C@H](C)C(=O)O)c(C(C)C)s1`, the growth was 16.6% (inactive).

As for `COC(=O)[C@@H](C)C[C@H](Cc1ccccc1)NC(=O)c1csc(CC[C@H](C(C)C)N(C)C(=O)[C@@H](NC(=O)[C@H]2CCCCN2C)C(C)C)n1`, the growth was 36.5% (inactive).

Take `CCOP(=O)(NC[C@H]1O[C@](O)(CO)[C@@H](O)[C@@H]1O)OCC`: the growth was 100% (inactive).

Consider `COc1cc([C@@H]2c3cc4c(cc3[C@H](OC(C)=O)[C@H]3COC(=O)[C@H]23)OCO4)cc(OC)c1OC`, for which the growth was 31.9% (inactive).

`COC(=O)[C@@H](C)C[C@H](Cc1cn(C)c2ccccc12)NC(=O)c1csc([C@@H](C[C@H](C(C)C)N(C)C(=O)[C@@H](NC(=O)[C@H]2CCCCN2C)C(C)C)OC(C)=O)n1`: the growth is 23.5% (inactive).

On to `CCOC(=O)[C@@H](C)C[C@H](Cc1ccccc1)NC(=O)c1csc([C@@H](C[C@H](C(C)C)N(C)C(=O)[C@@H](NC(=O)[C@H]2CCCCN2C)C(C)(C)C)OC(C)=O)n1`, for which the growth is 13.3% (inactive).

`CC1=C(CCCNS(C)(=O)=O)C2=C(C)C3(CC3)[C@@](C)(O)C(=O)C2=C1`: the growth was 8.84% (active).

Regarding `COC(=O)[C@@H](C)C[C@H](Cc1ccccc1)NC(=O)c1cccc([C@@H](C[C@H](C(C)C)N(C)C(=O)[C@@H](NC(=O)[C@H]2CCCCN2C)C(C)C)OC(C)=O)n1`, the growth is 17.1% (inactive).

`CNC(=O)Oc1ccc(C(C)(C)C)cc1OC(=O)NC`: the growth is 95.2% (inactive).

As for `CC1(C)C(C(=O)c2cn(CCCCF)c3ccccc23)C1(C)C`, the growth is 103% (inactive).

Turning to `CC(=O)O[C@H](C[C@H](C(C)C)N(C)C(=O)[C@@H](NC(=O)[C@H]1CCCCN1C)C(C)C)c1nc(C(=O)NC2CCC(C(=O)O)CC2)cs1` (some centres not stated), the growth is 13.4% (inactive).

`CCCC[C@H](NC(=O)[C@H]1CCCN1C)C(=O)N(C)[C@H](C[C@@H](OC(C)=O)c1nc(C(=O)N[C@@H](Cc2ccccc2)C[C@H](C)C(=O)OCC)cs1)C(C)C`: the growth is 23.6% (inactive).

Regarding `CCOC(=O)[C@@H](C)C[C@H](Cc1ccccc1)NC(=O)c1csc([C@@H](C[C@H](C(C)C)N(C)C(=O)CNC(=O)[C@H]2CCCCN2C)OC(C)=O)n1`, the growth is 36% (inactive).

In the case of `COc1ccc([As]=[As]c2ccc(OC)c(NCS(=O)(=O)O)c2)cc1NCS(=O)(=O)O` (configuration not stated), the growth is 12.4% (inactive).

Regarding `CC1=C(CCCOC(=O)[C@H](N)CC(C)C)C2=C(C)C3(CC3)[C@@](C)(O)C(=O)C2=C1`, the growth is 29.3% (inactive).

Turning to `O=[N+]([O-])c1cc(I)cc([N+](=O)[O-])c1`, the growth is 103% (inactive).

As to `CC(=O)OC[C@]1(C)C=C2C(=O)[C@](C)(O)C3(CC3)C(C)=C2[C@H]1OC(=O)N(C)CCN(C)C(=O)OC(C)(C)C`, the growth is 14.2% (inactive).

Regarding `CC[C@H](C)[C@H](NC(=O)[C@H]1CCCCN1C)C(=O)N(C)[C@H](CCc1nc(C(=O)N[C@@H](Cc2ccccc2)C[C@H](C)C(=O)OC)cs1)C(C)C`, the growth is 28.9% (inactive).

As to `COc1ccc(Nc2ccc([N+](=O)[O-])cc2[N+](=O)[O-])cc1CN(CCCl)CCCl`, the growth is 21.4% (inactive).

With `COC(=O)CCc1c[nH]c2ccc(N(CCCl)CCCl)cc12`, the growth was 36.6% (inactive).

Take `Nc1c(F)cc(-c2nc3cc(F)ccc3[se]2)cc1F`: the growth was 85.9% (inactive).

Turning to `COC(=O)[C@@]1(C)CC[C@]2(C)CC[C@]3(C)C4=CC=C5C(=CC(=O)C(O)=C5C)[C@]4(C)CC[C@@]3(C)[C@@H]2C1`, the growth was -88.2% (active).

Turning to `COC(=O)[C@@H](C)C[C@H](Cc1ccccc1)NC(=O)c1nc([C@@H](C[C@H](C(C)C)N(C)C(=O)[C@@H](NC(=O)[C@H]2CCCCN2C)C(C)C)OC(C)=O)sc1C`, the growth is 18.3% (inactive).

As for `CC(=O)O[C@H](C[C@H](C(C)C)N(C)C(=O)[C@@H](NC(=O)[C@H]1CCCN1C)C(C)C)c1nc(C(=O)N[C@@H](Cc2ccccc2)C[C@H](C)C(=O)O)c(C)s1`, the growth was 29.2% (inactive).

Regarding `CCOC(=O)[C@@H](C)C[C@H](Cc1ccccc1)NC(=O)c1csc([C@@H](C[C@H](C(C)C)N(C)C(=O)[C@H](CCC(C)C)NC(=O)[C@H]2CCCCN2C)OC(C)=O)n1`, the growth is 18.9% (inactive).

Turning to `COC(=O)C12CC(NC(=O)c3csc([C@@H](C[C@H](C(C)C)N(C)C(=O)[C@@H](NC(=O)[C@H]4CCCCN4C)C(C)C)OC(C)=O)n3)(C1)C2`, the growth is 24.5% (inactive).

With `Clc1ccc2nnnn2n1`, the growth is 51.2% (inactive).

With `CC[C@H](C)[C@H](NC(=O)[C@H]1CCCCN1C)C(=O)N(C)[C@H](C[C@@H](O)c1nc(C(=O)N[C@@H](Cc2ccccc2)C[C@H](C)C(=O)O)cs1)C(C)C`, the growth is 90.5% (inactive).

For `N#C[S-].[Au+].c1ccc(CN2[CH-]N(Cc3ccccc3)C(c3ccccc3)=C2c2ccccc2)cc1`, the growth was 6.67% (active).

Consider `CCCCCCCCCCCCNC(c1ccccc1)C(O)c1ccccc1` (configuration not stated), for which the growth is 68.5% (inactive).
